TEAD-YAP block: TEAD-YAP interaction inhibition; inhibition, % at 9.12 µM; HEK-TIYL cells, TEAD-Gal4/YAP UAS-luciferase luminescence; hit rate 1.4% among 640,000; in the data active = inhibition above about 32%
FBW7 activator: activators of human E3 ligase FBW7; Q969H0; AlphaScreen FBW7–phospho-cyclin E peptide binding, activator screen; normalized activity (activation), % at 26.1 µM; hit rate 0.13% among 650,000; AID 1259310; in the data active = normalized activity above about 1.9%;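 note: purified mutant Fbw7 with reduced substrate affinity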
GPR151 activ: human GPR151 activation. PathHunter beta-arrestin GPR151 cells, luminescence. Q8TDV0. AID 1508602. activation, % at 11.2 µM. hit rate 1% among 650,000; in the data active = activation above about 4.9%
Target sequence (Q8TDV0 whole entry, looked up): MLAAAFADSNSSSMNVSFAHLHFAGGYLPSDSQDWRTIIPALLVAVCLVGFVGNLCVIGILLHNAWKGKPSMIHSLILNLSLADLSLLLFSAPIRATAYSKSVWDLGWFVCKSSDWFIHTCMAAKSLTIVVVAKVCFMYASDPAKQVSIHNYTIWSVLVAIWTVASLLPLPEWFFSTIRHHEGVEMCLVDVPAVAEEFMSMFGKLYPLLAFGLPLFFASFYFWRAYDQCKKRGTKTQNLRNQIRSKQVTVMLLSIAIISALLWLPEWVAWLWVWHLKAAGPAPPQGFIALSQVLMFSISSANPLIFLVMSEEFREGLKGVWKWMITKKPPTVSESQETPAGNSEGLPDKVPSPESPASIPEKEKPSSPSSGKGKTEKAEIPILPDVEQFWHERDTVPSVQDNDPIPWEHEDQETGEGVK
MITF inh: blocks human microphthalmia-associated transcription factor. AlphaScreen MITF homodimerization, bead proximity signal. hit rate 0.91% among 650,000. inhibition, % at 2.6 µM. AID 1259374; in the data active = inhibition above about 50%
Numbers stand for hits; - = inactive; ! = repeats disagree. Rows were chosen to be rich in hits. Some 3.5% of all compounds tested hit in one or more screens of this group.

SMILES	TEAD-YAP block	FBW7 activator	GPR151 activ	MITF inh
OCCCNc1ccc2ncc(-c3cccc4ccccc34)n2n1	-	-	-	-
COC(=O)c1ccc(C2CC(=O)N3C(=C2C#N)SCC3(O)c2ccc(C)cc2)cc1 (stereo unspecified)	49	-	-	-
CC(C)Oc1ccc(C(=O)NCc2ccccc2)cc1	-	2.5	-	-
COC(=O)c1cc(C)nc2c1C(=O)C(=O)C=C2N1CCOCC1	41.2	-	-	-
Oc1ccc(-c2cnc3c(Nc4ccc5[nH]ccc5c4)nccn23)cc1	68.7	-	-	-
Cc1ccc(Sc2cc(C(=O)N3CCCCC3)c3ccccc3n2)cc1	-	-	-	-
CCOc1ccc(N(CCC#N)S(=O)(=O)c2ccc(Cl)cc2)cc1	-	-	-	-
CC1=NN(c2ccccc2)C(=O)/C1=C/c1cccn1-c1ccccc1	-	-	-	64
Cn1nc(-c2ccc(OCC(N)=O)cc2)c2ccccc2c1=O	-	-	-	-
Cc1ccc(CSc2ccc(C(=O)NNC(=O)c3ccccn3)cc2[N+](=O)[O-])cc1	49.6	-	-	-
Cc1ccc(-c2nc3cc(NC(=O)c4cc(Cl)ccc4Cl)ccc3o2)cc1Br	-	-	-	-
COc1ccc2[nH]c3c(c2c1)CCNC3=O	46	-	-	-
Cc1nnc(CNC(=O)c2cnn(-c3ccccc3)c2C)o1	-	-	-	-
O=C(Nc1cccc([N+](=O)[O-])c1)c1cc2ccccc2cc1O	34	-	-	-
CCOc1ccc2[nH]c(=O)c(CN(C(=O)c3cnccn3)C3CCCCC3)cc2c1	-	-	-	-
O=C1Nc2ccccc2/C1=N\N=C1/SCC(=O)N1c1ccc(O)cc1	50.0	-	-	-
C=CCn1cnc2c(cnn2-c2ccc(C)c(C)c2)c1=O	-	-	-	-
N#Cc1sc(NC(=O)c2ccc(F)c(F)c2)nc1Cl	-	-	-	-
O=C1CCCN1CCCNc1nccc(Nc2ccc(Oc3ccccc3)cc2)n1	39	-	-	-
Cc1ccc(NC(=S)N(Cc2ccccc2)Cc2ccccn2)cc1Cl	-	-	-	-
CC(=O)c1ccc(NC(=O)c2ccc(Cl)c(S(=O)(=O)N3CCOCC3)c2)cc1	-	-	-	-
CCN(CC)c1ccc(C(=O)Nc2cc(C(=O)N3CCOCC3)ccc2N2CC3CC(C2)c2cccc(=O)n2C3)cc1 (stereo unspecified)	69.2	-	-	-
Cc1ccc(NC(=O)CN(c2ccc(I)cc2)S(C)(=O)=O)cc1	-	-	-	-
O=C(c1ccc(-c2nc3ccccc3s2)s1)N1CCCC1	89	-	-	-
COC(=O)c1ccc(NC(=O)CSc2nnc3[nH]c(=O)c(C)c(C)n23)cc1	-	-	-	-
SMILES	TEAD-YAP block	FBW7 activator	GPR151 activ	MITF inh
Cc1ccc(NC(=O)CCS(=O)(=O)c2ccc3c(c2)SCC(=O)N3)c(C)c1	-	-	-	-
COc1ccc(-c2cncc3ccc(C(=O)NCc4ccccc4)nc23)cc1	68	-	-	-
CCOC(=O)C1CCN(c2nc3cc(Br)ccc3s2)CC1	-	-	-	-
Cc1nc(NC(C)c2ccccc2)cc(-c2ccccn2)n1 (stereo unspecified)	36	-	-	-
O=C(Nc1cccc(C(F)(F)F)c1)c1nn2c(C(F)(F)F)cc(-c3ccccc3)nc2c1Cl	-	-	-	-
CCn1c(SCC(=O)Nc2ccc(NC(=O)C(C)(C)C)cc2)nnc1-c1ccncc1	-	-	-	-
COc1cccc(C(=O)Nc2cccc(OC(=O)c3ccc(C)c(S(=O)(=O)N4CCOCC4)c3)c2)c1	36	-	-	-
N=C1/C(=C\c2ccc([N+](=O)[O-])o2)C(=O)N=C2SC(N3CCCCC3)=NN12	-	-	-	67.1
CCCNc1ccc2ncc(-c3ccc(OC)c(OC)c3)n2n1	34	-	-	-
CCC[C@@H]1NC(=O)[C@@H]2C[C@H](NCc3cnn(-c4cccc(F)c4)c3)CN2C1=O	-	-	-	-
COC(=O)c1c(C)oc2ccc(N(C(=O)c3ccncc3)S(=O)(=O)c3ccc(Cl)cc3)cc12	-	-	-	-
Cn1cccc1CN1CCN(S(C)(=O)=O)CC1	-	-	-	-
Cc1ccc(S(=O)(=O)NC(C)C(=O)Nc2ccc(C)c(Cl)c2)cc1 (stereo unspecified)	-	-	-	-
O=C1C=CC(=O)N1CCCCCCN1C(=O)C=CC1=O	41	-	-	-
Cc1cc(Nc2ccc(Cl)cc2)nc(-n2nc(C)cc2C)n1	46.8	-	-	-
CCC(CO)Nc1ccc2ncc(-c3ccc(C(C)=O)s3)n2n1 (stereo unspecified)	47.4	-	-	-
Cc1ccc(C(=O)c2sc3nc4c(cc3c2N)C(=O)CCC4)cc1	47.4	-	-	-
CCCNc1nc(Nc2cnccn2)nc2c1ncn2C(C)C	46.3	-	-	-
Cc1cc(C)cc(N=C2NC(=O)/C(=C/c3ccc(OCc4ccc(Br)cc4)c(Br)c3)S2)c1	-	-	-	-
O=C(NCCCN1CCOCC1)c1ccc(N2CCC3(CC2)OCCO3)c([N+](=O)[O-])c1	-	-	-	-
O=C(NC1CC1)c1ccc(-c2cnn3c(N4CCC[C@H]4CO)ccnc23)cc1	-	-	-	-
COc1ccc(C(CC(=O)NCCC(C)C)NS(=O)(=O)c2ccc(F)cc2)cc1 (stereo unspecified)	-	-	-	-
O=C(NNc1ccc([N+](=O)[O-])cc1[N+](=O)[O-])c1ccccc1	73	-	-	-
CCn1c(SCc2nc(N)nc(N3CCCCC3)n2)nc2c1c(=O)n(C)c(=O)n2C	-	-	-	-
Nc1cccc(-c2nc(NCCc3ccc(O)cc3)c3ncn(-c4ccsc4)c3n2)c1	56	-	-	-
SMILES	TEAD-YAP block	FBW7 activator	GPR151 activ	MITF inh
COCCNC(=O)COC(=O)c1cc2occc2n1C	-	-	-	-
Cc1ccccc1NC(=O)c1cccc2c1C(=O)c1ccccc1-2	53	-	-	-
N#CCCCN1CCC2(CC1)NC(=O)Cc1cc3ccccc3cc12	-	-	-	-
O=[N+]([O-])c1cnc(Nc2ccc(S(=O)(=O)Nc3nccs3)cc2)c([N+](=O)[O-])c1	-	-	-	-
CC1=CC(C)(C)N(S(=O)(=O)c2ccc(C)cc2)c2cc(C)c(C)cc21	65.1	-	-	-
C=CCOc1ccc(/C=C2\SC(NC(C)=O)=NC2=O)cc1OCC	-	-	-	-
CCOc1ccc(/C=C/C(=O)NCc2ccco2)cc1OC	-	-	-	-
Cc1ccn(CC(=O)N(Cc2cc3ccc(F)cc3nc2N2CCOCC2)C2CC2)n1	-	-	-	-
NC(=O)/C=C/C(=O)Nc1cccc(C(F)(F)F)c1	43	-	-	-
